Laboratory results: PubChem BioAssay (NCI)
This is part of a sample that, as a whole, favours compounds with a hit. Of some 83,000 tested, about 20% had one in any assay.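 How to read the values: 0–100, growth inhibition (40 = 60% inhibited); 0, no net growth; -100 to 0, cell death (-40 = 40% of starting cells died; -100 = all dead).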 Unmarked numbers belong to inactive results. Activity calls are given as the source filed them.

Each compound was assayed on HT29 colon (assay: NCI-60 one-dose screen, 48 h (100 = growth as untreated, 0 = no growth, -100 = all killed)). Conditions: 10 µM.
Procedure: Growth inhibition of the HT29 human tumor cell line is measured as a screen for anti-cancer activity. Cells are grown in 96 well plates and exposed to the test compound for 48 hours. Compounds are tested at a single concentration, which is 10^-5 M for most compounds. The reported endpoint is percent growth (GI% or GIPRCNT), where numbers from 0 - 100% represent growth inhibition, and numbers from -100% - 0 represent cell death. For example, a value of 40 represents 60% growth inhibition. A value of 0 means no net growth occurred over the course of the experiment. A value of -40 indicates 40% of cells at the beginning of the experiment died by the end of the experiment. A value of -100 means all cells are dead at the end of the experiment.
NCI-60 Human Tumor Cell Lines Screen was performed using the standard one-dose NCI protocol, which is described in more detail at https://dtp.cancer.gov/discovery_development/nci-60/default.htm.
Compounds with GIPRCNT values below 10 were considered active. Activity score was based on GIPRCNT using the following formula: […]
Score is 0 for GIPRCNT values of 100 or above, 50 for GIPRCNT values of 0, and 100 for GIPRCNT values of -100.

Compound	growth
C#C[C@]1(O)CCC2C3CCc4cc(OC5CCCC5)ccc4C3CC[C@@]21C (stereo not given in full)	0.124% (active)
O=C(CCC(C(=O)c1ccccc1)c1ccccc1)c1ccccc1 (stereo not given)	34.1%
N#CC1=C(N)Oc2cc(N)ccc2C1c1cccnc1 (stereo not given)	93.8%
CCOC(=O)c1sc2ncnc(Nc3ccc(NC(=O)Nc4ccc(Cl)cc4)cc3)c2c1C	43%
CC(C)(C)OC(=O)N1CCc2c(sc3ncnc(N/N=C/c4cccc(Br)c4)c23)C1	47.7%
Cc1c(O)c(=O)ccn1C1CCC(CC2CCC(n3ccc(=O)c(O)c3C)CC2)CC1 (stereo not given)	33.8%
COc1ccc(-c2nn(-c3cccc(Cl)c3)cc2-c2nc(N)[nH]c(=O)c2C#N)cc1	86.5%
S=c1cnc2ccccc2[nH]1	93.7%
Cc1cc(Cl)ccc1Nc1nc(C(F)(F)F)ccc1C(=O)N/N=C/c1c(Cl)cccc1Cl	3.29% (active)
CC1/C=C/C=C/C=C/C=C/C=C/C=C/C=C/C(O[C@@H]2O[C@H](C)[C@H](O)[C@@H](O)[C@@H]2N)CC(O)C(C(=O)O)C(O)CC(=O)CC(O)CC(O)CC(O)CC(=O)CCCC(=O)CC(=O)OC1C(C)CC(C)C(O)CC(=O)c1ccc(N)cc1 (stereo not given in full)	-76.7% (active)
COc1ccc(N=Nc2cc(OC)c(OC)c(OC)c2)cc1	69.1%
COc1cc2c(Nc3ccc(S(N)(=O)=O)cc3)ncnc2c(OC)c1OC	105%
CN1CCN(CCC(=O)Nc2cccc(-n3cc(-c4ccncc4)c(-c4ccc(Cl)c(O)c4)n3)c2)CC1	4.91% (active)
COc1cc2c3c(n([C@@H]4CCOC4)c(=O)c2cc1OC)-c1cc2c(cc1C3=O)OCO2	42.9%
O=C1c2ccccc2C(=O)c2c1ccc(C(Br)Br)c2Cl	52.5%
O=C1c2ccccc2C(=O)c2c1ccc(C(Br)Br)c2[N+](=O)[O-]	46.1%
COc1ccc(C(=O)N/N=C/c2cc(C(F)(F)F)ccc2Cl)cc1	99.7%
CCN(CC)CCCC(C)N=C(C1=C(C(=NC(C)CCCN(CC)CC)c2cccc(OC)c2)C(=O)NC1=O)c1cccc(OC)c1 (stereo not given)	-10.5% (active)
CNC(=O)c1c(I)c(NC(C)=O)c(I)c(C(=O)O)c1I	103%
COc1ccc(C2=Cn3c(CCC(=O)c4nc5ccccc5[nH]4)nnc3SC2)cc1	58.2%

Compound	growth
Oc1ccc(-c2[nH]c3ccccc3c2-c2nc3ccccc3o2)cc1	27.8%
COc1ccc([C@H]2[C@H](C(=O)Nc3cccnc3)c3ccccc3C(=O)N2c2ccccc2)cc1	81.3%
CCOC(=O)c1cc(C(=O)c2cc(OC)cc(OC)c2)n2ncc3ccccc3c12	2.01% (active)
S=C1N(c2ccccc2)CN(C2CCCCC2)CN1c1ccccc1	99.5%
COc1ccc(/C=C/c2nnc(/C=C/c3ccc(OC)c(OC)c3)o2)cc1OC	-7.7% (active)
COc1cc(C2CC(c3ccccc3)=NN2C(C)=O)cc(OC)c1OC (stereo not given)	11.4%
C/C=C/CSC(C)(C)C(=O)NC	98.1%
COc1cc(-c2nn(-c3cccc(NC(=O)NCCNC(=O)c4ccccc4)c3)cc2-c2ccncc2)ccc1Cl	5.63% (active)
c1ccc2c(c1)Cc1ccccc1N2CCN1CCCCC1	74.4%
N=C1S/C(=C/c2ccc(-c3ccc4c(c3)C(=O)NC4=O)o2)C(=O)N1c1ccc(Br)cc1	21.9%
CC1(C)N=C(N)N=C(N)N1c1cccc(C#N)c1	35.9%
CCOC(=O)c1cc(C(=O)c2ccc(OC)c(OC)c2)n2c1ccc1ccc3cccnc3c12	6.74% (active)
OCCn1cccn1	104%
O=c1c(Br)ccc(Br)cc1Br	-41.6% (active)
Cc1ccc2nc(Cl)c(-c3nc4ccccc4o3)cc2c1	102%
COc1cc(-c2nn(-c3cccc(NC(=O)NCCNS(=O)(=O)c4ccc(Cl)cc4)c3)cc2-c2ccncc2)ccc1Cl	-24.4% (active)
CN(C)c1nc(N)c2nccnc2n1	110%
c1ccc(CCCCc2ccc3ccccc3n2)cc1	87.1%
Cc1ccccc1N1C(=O)c2cc(S(N)(=O)=O)c(Cl)cc2NC1C (stereo not given)	101%
CC(=O)N[C@H](C(=O)N[C@@H](CCCNC(=N)N)C(=O)N[C@@H](CCCCN)C(=O)N[C@@H](CCCNC(=N)N)C(=O)N[C@]1(C)CCC/C=C\CCC[C@@](C)(C(=O)N[C@@H](CC(C)C)C(=O)N[C@@H](CC(C)C)C(=O)N[C@@H](CCC(N)=O)C(=O)N[C@@H](CCC(=O)O)C(=O)N[C@@H](CCCNC(=N)N)C(=O)N[C@@H](CCC(=O)O)C(=O)N[C@@H](CC(C)C)C(=O)N[C@H](C(=O)N[C@@H](CCC(=O)O)C(N)=O)C(C)C)NC(=O)[C@H](CCCNC(=N)N)NC(=O)[C@H](CC(C)C)NC1=O)C(C)C	95.3%
